“And” between values parts separate entries of the source, which are not always exact repeats. Equal values may be shown once. Results filed as inconclusive are left out. Entries that show only a call come without a potency. Some compounds were tested as several samples or in several runs, with calls that do not always agree. The source made the active and inactive calls. Calls come from the whole dose curve; as a rule, active = well fitted cell-killing curve with a large enough effect in the repeat runs; inconclusive = weak or mixed curves, or effect the other way; inactive = no such curve, though single readings can be large or run the other way.
Assay: qHTS assay to identify small molecule agonists of the farnesoid-X-receptor (FXR) signaling pathway - cell viability counter screen (AID 743218); note: nearly all actives have a fitted effect of over 45% in size
Settings: FXR-bla HEK293T viability, CellTiter-Glo luminescence, 16 h; series mostly up to 62.6 µM; viability change, negative = cytotoxic: at the top concentration
Source text: U.S. Tox21 Program National Center for Advancing Translational Sciences [NCATS] NIH Chemical Genomics Center [NCGC] U.S. Environmental Protection Agency [EPA] National Institutes of Environmental Health Sciences [NIEHS] National Toxicology Program [NTP] U.S. Food and Drug Administration [FDA] Tox21 Assay Overview: The farnesoid-X-receptor (FXR), a nuclear hormone receptor, is highly expressed in liver, intestine, kidney and adrenal cortex. Natural ligands of FXR are the bile acids (Cholic acid, Chenodeoxy cholic acid etc). FXR is an important regulator of diverse metabolic pathways, including the bile acid homeostasis, lipid and glucose metabolisms. FXR regulates the expression of target genes by binding either as a monomer or as a heterodimer with the retinoid X receptor (RXR). Numerous studies have reported that FXR exerts protective function during cholestasis, diabetes, liver regeneration, and cancer. To identify compounds that activate FXR signaling, GeneBLAzer FXR-UAS-bla HEK 293T cell line (Invitrogen, Carlsbad, CA) containing a beta-lactamase reporter gene under the control of a UAS response element was used to screen the Tox21 10K compound library. The cytotoxicity of the Tox21 compound library against the FXR-bla cell line was tested in parallel by measuring the cell viability using CellTiter-Glo assay in the same wells.
Tox21 Assay Protocol Summary: FXR-bla cells were dispensed at 5000 cells/5uL/well in 1536-well black wall/clear bottom plates using a Multidrop Combi (Thermo Fisher Scientific, Waltham, MA) dispenser. After the assay plates were incubated at 37 C and 5% CO2 for 5 h, 23 nL of compounds dissolved in DMSO, positive controls or DMSO only was transferred to the assay plate by a Pintool station (Kalypsys, San Diego, CA). The assay plates were incubated at 37C for 16 h. After 1 uL of LiveBLAzerTM B/G FRET substrate was added using a Bioraptr Flying Reagent Dispenser (FRD) workstation (Beckman Coulter, Indianapolis, IN), the plates were incubated at room temperature for 2 h, and fluorescence intensity was measured by an Envision plate reader (PerkinElmer, Shelton, CT). For cell viability readout that measures cytotoxicity, 4uL/well of CellTiter-Glo reagent was added into the assay plates using a Bioraptr FRD. After 30 min incubation at room temperature, the luminescence intensity in the plates was measured using a ViewLux plate reader (PerkinElmer).
Potency is the fitted concentration of half-maximal effect.

Compound	viability change, negative = cytotoxic	Potency
CC(=O)[C@@]1(O)CC[C@H]2[C@@H]3C[C@H](C)C4=CC(=O)C=C[C@]4(C)[C@@]3(F)[C@@H](O)C[C@@]21C	-16.8% (inactive)	–
CC(C)(Oc1ccc(Cl)cc1)C(=O)O	–	inactive
C1CN(SSN2CCOCC2)CCO1	1.87% (inactive)	–
OCCNCCO	–	inactive
O=C1OC2(c3ccccc31)c1cc(I)c(O)c(I)c1Oc1c2cc(I)c(O)c1I	–	inactive
CCCCCCCCCCCCO	–	inactive
CCc1cccc2c3c([nH]c12)C(CC)(CC(=O)O)OCC3 (stereo not given)	–	inactive
O=C(O)c1cc(=O)[nH]c(=O)[nH]1	–	inactive
Cc1cccc(Nc2ccccc2C(=O)O)c1C	–	inactive
COC(=O)C(C)Oc1ccc(Oc2ncc(C(F)(F)F)cc2Cl)cc1 (stereo not given)	–	inactive
CC1=CC(C)(C)Nc2ccccc21	6.38% (inactive)	–
Cc1ccc2c(c1)C(=O)OC2=O	–	inactive
CC[C@]12CCCN3CCc4c(n(c5ccccc45)[C@@](O)(C(=O)OC)C1)[C@@H]32	–	inactive
C[N+](C)(C)CCO	–	inactive
CCC/C=C/C=O	–	inactive
Nc1ccc(N)c(Cl)c1	–	inactive
CCCOCCO	–	inactive
NCCS(=O)(=O)O	–	inactive
CC(=O)[C@H]1CC[C@H]2[C@@H]3CC=C4C[C@@H](O)CC[C@]4(C)[C@H]3CC[C@]12C	–	inactive
O=C(O)c1ccc(O)cc1	4.39% (inactive)	–

Compound	viability change, negative = cytotoxic	Potency
NCCOCCO	–	inactive
CC(=O)Oc1c(C)c(C)c2c(c1C)CC[C@@](C)(CCC[C@H](C)CCC[C@H](C)CCCC(C)C)O2	–	inactive
Nc1ccc(O)c(N)c1	–	inactive
C[C@]12CC[C@@H]3c4ccc(O)cc4CC[C@H]3[C@@H]1CC[C@@H]2O	1.1% (inactive)	–
Nc1cc(Cl)c(N)c(Cl)c1	–	inactive
CCCCCCCCCCC(CO)CCCCCCCC (stereo not given)	–	inactive
C=CCOC(=O)C(=C)C	–	inactive
C=CC(C)(O)CCC=C(C)C (stereo not given)	–	inactive
C=C[C@@]1(C)CC(=O)[C@]2(O)[C@@]3(C)[C@@H](O)CCC(C)(C)[C@@H]3[C@H](O)[C@H](OC(C)=O)[C@@]2(C)O1	–	9.77 µM (active) and 8.41 µM (active)
C=C[C@H]1CN2CC[C@H]1C[C@H]2[C@H](O)c1ccnc2ccc(OC)cc12	-11.3% (inactive)	–
O=Cc1ccccc1C=O	–	inactive
O=C(O)COCCN1CCN(C(c2ccccc2)c2ccc(Cl)cc2)CC1 (stereo not given)	–	inactive
Nc1ccc2c(O)cc(S(=O)(=O)O)cc2c1	-27.5% (inactive)	–
Cc1ccc(C)c(O)c1	–	inactive
CC(C)(C)c1cccc(C(C)(C)C)c1O	–	inactive
C[C@]12C=CC(=O)C=C1CC[C@H]1[C@@H]3C[C@@H](O)[C@](O)(C(=O)CO)[C@@]3(C)C[C@H](O)[C@@]12F	–	inactive
CN1CCOCC1	–	inactive
C=C[C@H]1CN2CC[C@H]1C[C@@H]2[C@@H](O)c1ccnc2ccc(OC)cc12	–	24.1 µM (active) and inactive
CN(C)C	–	inactive
CCCCCCOCCOCCO	12.1% (inactive)	–
